Shiga inhibitor = A qHTS for Small Molecule Inhibitors of Shiga Toxin | Vero cells, Shiga toxin protein synthesis inhibition reporter | inhibition, % at 38.7 µM | 290,000 tested, 9.2% active | AID 2315, 2010; in the data active means inhibition mostly above about 28%, no sharp cut-off; inactive means mostly below about 43%; further: 0% is about no effect
Lassa entry inh = qHTS for Inhibitors of binding or entry into cells for Lassa Virus; AID 540256, 2011; Lassa virus pseudotype entry inhibition, cell reporter; 300,000 tested, 1.2% active; Potency, µM (series often up to 37.9 µM), without a hit: top-dose activity change, negative = inhibition, most hits filed as inhibitors; calls by dose curve; tested in HEK293 cells; further: potency means the concentration at half of the fitted maximal effect; on the % scale 0 is the no-effect control and ±100 the full control effect; nearly all actives have a fitted effect of over 50% in size
CHX counter = Cycloheximide Counterscreen for Small Molecule Inhibitors of Shiga Toxin | cell reporter, cycloheximide protein synthesis inhibition counterscreen | max response, % | 300,000 tested, 12% active; in the data active means max response mostly above about 13%, no sharp cut-off; inactive means mostly below about 14%; further: read at 38.3 µM for the half of the compounds with a filed dose; 0% is about no effect
Marburg entry inh = qHTS for inhibitors of binding or entry into cells for Marburg Virus. Marburg virus pseudotyped entry inhibition, cell reporter. Potency, µM (top dose mostly 37.8 µM), inactives show top-dose activity change, negative = inhibition, usual class: inhibitors. 300,000 tested, 1.8% active. AID 540276, 2011; calls by dose curve; tested in HEK293 cells; further: potency means the concentration at half of the fitted maximal effect; on the % scale 0 is the no-effect control and ±100 the full control effect
* = called active by the depositor; ? = inconclusive; / = no result given; [ ] = remark or other dose. In the library only some 12% were active in any assay of this set; here they are far more common.

SMILES	Shiga inhibitor	Lassa entry inh	CHX counter	Marburg entry inh
C/C(=N\NC(=O)c1c[nH]c2ccccc12)c1ccc2c(c1)OCO2	42*	/	29*	/
CC(=O)Nc1ccc(C2CC(c3ccc(Cl)cc3)=NN2c2ccccc2)cc1 (centres undefined)	-5	/	9	/
COc1ccc(C/C(=N\O)c2ccc(OC)cc2)cc1	22	24%	16	-28%
Cc1ccc(OCC(=O)N/N=C\c2c(C)n(C)c3ccccc23)c([N+](=O)[O-])c1	-23	-18%	-3	10µM*
Cc1ccc2nc(SCC(=O)Nc3nnc(SCC(N)=O)s3)[nH]c2c1	-7	-1%	-3	21%
N#Cc1nc(COc2ccc(Cl)cc2Cl)oc1N1CCN(c2ccccc2)CC1	-4	4%	9	1%
COC(=O)C1=C(C(=O)OC)[C@@H]2N(C)c3ccccc3[C@@]23CCC(=O)N(CC(C)C)C3=N1	/	/	/	8%[14.2 µM]
C(=N\N1CCN(Cc2ccccc2)CC1)/c1ccccc1	69*	/	39*	/
Cc1cc(=O)n2nc(-c3ccc(C(F)(F)F)cc3)sc2n1	10	0%	33*	1%
CC1CCC(NC(=O)CCC(=O)N2CC(C)Oc3ccccc32)CC1 (centres undefined)	21	/	15*	/
Cc1cccc(CN2C(=O)CC(c3ccc(Cl)cc3)c3c(C)nn(-c4nc(C)cc(C)n4)c32)c1 (centres undefined)	/	-15%[46.1 µM]	/	?
Brc1ccc(/C=N/Nc2ccc3ccccc3n2)cc1	120*	?	55*	-20%
COc1cc2c(cc1OC)CN(C(=O)C1CCN(S(=O)(=O)c3ccccc3F)CC1)CC2	-4	-12%[46.1 µM]	-10	-6%[46.1 µM]
CCCN1CCN(C(=S)Nc2ccccc2C(F)(F)F)CC1	-6	-19%	-2	?
Cc1ccc(S(=O)(=O)Nc2c(Cl)c(Cl)c(O)c3ccccc23)cc1	47*	/	34*	/
CC(=O)/C(=C/c1ccc(N(C)C)cc1)C(=O)c1ccccc1	-4	-15%	-2	16%
COCCn1c(SCC(=O)Nc2ccccc2OC)nc2ccccc21	-15	9%	11	-5%[46.1 µM]
O=C(NCC1CCN(Cc2ccc(F)cc2)CC1)Nc1cc(F)ccc1F	-1	/	-3	/
COc1ccc(C2c3[nH]c4ccccc4c3CCN2Cc2ccoc2)c(F)c1 (centres undefined)	-7	/	2	/
CCc1ccc(OCC(=O)N/N=C/c2ccc(OS(=O)(=O)c3ccc(C)cc3)c(OC)c2)cc1	9	/	13*	-1%
CC(=O)Nc1ccc(NC(=O)C(F)(F)F)cc1	-5	-14%	-4	-33%
CC(Oc1ccccc1)c1ccnc(N)n1 (centres undefined)	22	8%	22*	2%[46.1 µM]
CC1(C)[C@H](C(=O)NC2CCCCCC2)CC[C@]1(C)C(=O)O	/	/	/	21%
Cc1ccc(C)c(NC(=S)NC(NC(=O)Cc2cccc3ccccc23)C(Cl)(Cl)Cl)c1 (centres undefined)	-6	7.9µM*	-5	13µM*
COc1ccc(/C=N/OC(=O)Nc2ccc(Cl)cc2)c(OC)c1	22	0%[46.1 µM]	25*	17%[46.1 µM]
SMILES	Shiga inhibitor	Lassa entry inh	CHX counter	Marburg entry inh
O=C(Nc1nccs1)c1ccc(NC(=O)C2CC=CCC2C(=O)O)cc1 (centres undefined)	23	/	14	/
CC(C)OCCCNC(=O)NC12CC3CC(CC(C3)C1)C2	15	6%	13*	-1%
CCOc1ccc(N2CC(C(=O)NC3=NCCS3)CC2=O)cc1 (centres undefined)	-6	/	-3	/
CC(OCc1ccccc1)C(NC(=O)OC(C)(C)C)C(=O)NC1COC2CC(n3cc(F)c(=O)[nH]c3=O)OC12 (centres undefined)	11	/	-6	/
C/C(=N\NC(=O)c1ccc2c(c1)OCO2)c1ccc(O)cc1	41*	/	33*	/
O=C(Cn1nnc2ccccc21)c1cccc([N+](=O)[O-])c1	6	2%	3	11%
Cn1cccc1C(=O)OCC(=O)NC(=O)NC1CCCCC1	63	/	41*	/
Cc1ccc(C(=O)Nc2ccc(Cl)cc2C(F)(F)F)c(Cl)c1	56*	18%	31*	13%
CC(=O)C1=C(O)C(=O)N(c2ccccn2)C1c1ccc(C)cc1 (centres undefined)	15	5%	12	?
CCn1c2ccccc2c2cc(NC(=O)c3cc(OC)cc(OC)c3)ccc21	1	?	-5	?
O=C(Nc1ccc(Br)cc1)c1ccccc1Br	90*	/	55*	/
CCOc1cc(-c2nccc3cc(OC)c(OC)cc23)cc(OCC)c1OCC	-2	?	-2	13µM*
S=c1[nH]nc(Cn2c(-c3ccccn3)nc3ccccc32)n1-c1ccc2c(c1)OCCO2	85*	-12%	62*	21%[46.1 µM]
C=C1CCN(C(Cc2ccccc2)C(=O)Nc2ccc(OC)cc2)S(=O)(=O)c2ccccc21 (centres undefined)	17	/	9	/
COc1cccc(N2CC(NC(=O)c3cc4ccccc4o3)CC2=O)c1 (centres undefined)	/	9%[46.1 µM]	/	/
COc1cccc(OCc2cc(C(=O)NC(C)c3cnn(C)c3C)no2)c1 (centres undefined)	59*	/	27*	/
Clc1cccc(Cl)c1/C=C/c1nc2ccccc2[nH]1	78*	?	31*	?
O=C(Nc1ccsn1)c1ccc(Cl)cc1Cl	47*	/	41*	/
CCNC(=S)NNC(=O)c1c(Cl)c(C)nn1C	-2	-10%	-2	20%
Cc1cccc(/C=C(\C(=O)C(=O)O)c2ccc3ccccc3n2)c1	62*	-2%	46*	?
Cc1c(C(=O)N/N=C/c2cccnc2)sc(N)c1C#N	26	16%[46.1 µM]	12*	-9%[46.1 µM]
Cc1ccccc1OCc1nnc(SCC(=O)NCc2ccccc2)n1C	-11	-20%	-3	-24%
Cc1ccc(NC(=S)N(N)CCO)cc1	43*	/	22	/
O=C(CN1CCC(c2nc3ccccc3s2)CC1)N1CCCCC1	33	/	16	/
Cc1ccc(C)n1-c1ccc(-n2cnnn2)cc1	-4	0%	-4	0%
SMILES	Shiga inhibitor	Lassa entry inh	CHX counter	Marburg entry inh
COc1cc(Br)cc(/C=N/NC(=O)Cc2ccccc2)c1O	/	13µM*	/	-18%
COc1cccc(-c2csc(N3CCN(C(=O)Nc4ccccc4Cl)CC3)n2)c1	50	/	9.5*	/
Cc1c(Cl)cccc1NC(=O)CSc1nc(=O)n(Cc2cccnc2)c2c1CCC2	/	0%[46.1 µM]	/	/
COc1ccc(-c2cc(=O)oc3c4c(ccc23)OCN(Cc2ccccc2)C4)cc1	/	18%[46.1 µM]	/	?
O=C(C=Cc1cccc(O)c1)c1ccccc1O	/	?	/	26%[46.1 µM]
Cc1ccccc1-n1c(C)cc(/C=N/NC(=O)c2ccncc2)c1C	68*	7%	36*	17%
NC(=O)C1CCCN1S(=O)(=O)c1ccc2ccccc2c1 (centres undefined)	-20	/	-2	/
COc1ccc(C(=O)N2CCCCCC2)cc1S(=O)(=O)N1CCOCC1	3	10%	-2	-3%[46.1 µM]
CC(C)OC(=O)c1c(NC(=O)c2cc3nc(-c4ccccc4)cc(C(F)(F)F)n3n2)sc2c1CCCC2	/	6%[46.1 µM]	/	/
O=C(Oc1ccc2ccccc2c1Br)N1CCCCCC1	117*	3.3µM*	36*	1.2µM*
CN(C(=O)COC(=O)c1ccccc1NCCO)C1CCS(=O)(=O)C1 (centres undefined)	/	17%[46.1 µM]	/	-3%

Bioassay records (PubChem BioAssay)
